Screening results deposited in PubChem BioAssay by several laboratories.
A selection: hits, their analogues and other compounds. The true share with any hit is near 2.1%.
EP2 mod – EP2 receptor modulators, cAMP readout, primary screen, cell-based, HTRF cAMP, PGE2 stimulation; EP2-expressing cells, cAMP HTRF FRET, PGE2 co-stimulation; induction, % at 25 µM; 260,000 compounds, 0.83% hits; AID 940, 2007; Prostaglandin E2 receptor EP2 subtype (Homo sapiens), P43116;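 active = compounds whose cAMP rise, as percent of the full-agonist control response, exceeds 60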;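 note: rat C6 glioma line stably carrying human EP2 under a CMV promoter; the protocol text gives 20 µM as final concentration; 100% = response of wells given 1 µM PGE2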
Target sequence (P43116 whole entry, looked up): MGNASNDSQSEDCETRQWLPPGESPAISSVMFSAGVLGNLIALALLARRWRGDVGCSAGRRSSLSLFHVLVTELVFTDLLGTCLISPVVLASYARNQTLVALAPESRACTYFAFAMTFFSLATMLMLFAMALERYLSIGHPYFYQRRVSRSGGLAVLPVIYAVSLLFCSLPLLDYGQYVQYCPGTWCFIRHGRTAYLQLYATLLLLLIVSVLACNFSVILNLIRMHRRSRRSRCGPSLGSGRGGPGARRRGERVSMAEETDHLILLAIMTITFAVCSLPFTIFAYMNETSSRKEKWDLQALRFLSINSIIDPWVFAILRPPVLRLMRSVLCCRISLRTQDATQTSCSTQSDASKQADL
PGE2 EP2 inh – human EP2 receptor antagonists, primary screen, TR-FRET cAMP, C6 glioma cells; Prostaglandin E2 receptor EP2 subtype (Homo sapiens), P43116; C6 glioma cells expressing human EP2; cells stimulated with saturating PGE2; inhibition, % at 25 µM; 260,000 compounds, 0.52% hits; AID 1422, 2008;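 active = percent inhibition above 40 after rounding to a whole number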;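 note: rat C6 glioma host cells with rolipram phosphodiesterase inhibitor present; the protocol text gives 20 µM as final concentration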
CHT inh – inhibitors of human choline transporter CHT. CHT-expressing cells, membrane potential dye, choline response; stronger effect = lower value. B-score at 10 µM. 310,000 compounds, 0.86% hits;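 active = B-score over 3 SD under the library average, and starting fluorescence ratio not unusually high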;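 note: choline stimulus applied at its EC90 after an EC20 pre-addition; B-score computed on integrated fluorescence ratio after choline addition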
CHT PAM – CHT positive allosteric modulators, primary screen, cell-based, membrane potential dye, choline EC20. CHT-expressing cells; stronger effect = higher value; LV-AA mutant CHT in HEK293 cells. B-score at 10 µM. 310,000 compounds, 0.49% hits;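 active = initial fluorescence not abnormally high and integrated response B-score, plate-corrected, over 3 SD above library mean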
CHT activ conf – CHT activators, confirmation, cell-based, membrane potential dye, duplicate. 2,500 compounds, 91% hits. activation, % at 10 µM. CHT-expressing cells, membrane potential dye fluorescence (FDSS); % of choline EC20–EC90 response window; HEK293 expressing CHT LV-AA mutant; choline added at its EC20. shares compounds with CHT PAM;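 active = primary screen active, with duplicate mean activation above negative control mean plus 3 SD, cut at about 11% in these data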
HEK293 MP dye – membrane potential response in parental HEK293 cells, counter-screen for CHT activator project, cell-based, membrane potential dye; shares compounds with CHT PAM; 2,500 compounds, 62% hits; membrane potential dye fluorescence (FDSS); measured after EC20 choline addition; ratio readout change at 10 µM, hits read low;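 active = duplicate-averaged ratio beyond 3 SD from buffer wells, up or down, though filed actives are nearly all decreases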
Active calls of the source: *; i = inactive; . = no result given.

SMILES	EP2 mod	PGE2 EP2 inh	CHT inh	CHT PAM	CHT activ conf	HEK293 MP dye
O=C(NCCNCc1c[nH]c2ccccc12)c1ccccc1Cl	-44	17	.	.	.	.
CCn1cc(C(=O)O)c(=O)c2cc(F)c(N3CCN(C(=O)c4ccccn4)CC3)cc21	-12	6	.	.	.	.
CN(C)CCNC(=O)c1onc(CSc2ccc(F)c(F)c2)c1C(=O)NCCN(C)C	22	8	i	i	.	.
CCn1c2cc(C)sc2c2cnn(CC(=O)NCc3ccc(F)cc3)c(=O)c21	-28	.	.	.	.	.
NC(N)=NC(N)=Nc1ccccc1	0	7	.	.	.	.
COc1cc(OC)cc(C2=NCCN2)c1	2	13	i	i	35*	-43*
Cc1ccccc1OCC(=O)OC(C)CN1CCN(C)CC1 (stereo unspecified)	-5	1	i	i	.	.
Cc1ccc(C)c(/C(O)=C2/C(=O)C(=O)N(CCCN(C)C)C2c2cccnc2)c1 (stereo unspecified)	-10	9	.	.	.	.
CC(CC(F)(F)F)N1CCC(n2nccc2NC(=O)CCCc2ccccc2)CC1 (stereo unspecified)	.	.	i	i	-3	i
CN(C)CCCOc1nc2c(c(=O)n(C)c(=O)n2C)n1C	15	2	i	9.1*	49*	-55*
CCCCc1c(CCC)c(=N)c2ccccc2n1C	25	12	i	9.4*	65*	-26*
CC(C)N1CCC(N(C)CC2(c3ccc(Cl)cc3)CC2)CC1	-18	4	.	.	.	.
C=CCn1c(N2CCC(C)CC2)nc2c1c(=O)[nH]c(=O)n2C	12	6	.	.	.	.
COc1cc2c(cc1OC)C(c1ccc(Cl)cc1)=NCC2	21	9	i	i	63*	-79*
CCc1cc2cc(C)c(C)cc2nc1SCC(=O)Nc1ccc2c(c1)OCO2	6	14	.	.	.	.
Cc1ccc(S(=O)(=O)n2c(N)nc3ccccc32)cc1	32	6	i	i	.	.
O=C(C1CCN(Cc2ccc(F)cc2)CC1)N(CCc1ccccc1)Cc1ccccc1	9	9	i	6.8*	29*	i
O=C(c1ccccc1CCc1ccccc1)N1CCN(c2ccccn2)CC1	41	4	i	6.5*	27*	i
CC(C)(C)C1CCc2c(sc3nc(CN4CCN(C(=O)c5cccc(F)c5)CC4)[nH]c(=O)c23)C1 (stereo unspecified)	30	7	.	.	.	.
CN(C)C(CNS(=O)(=O)c1ccc2c(c1)oc(=O)n2C)c1ccc2c(c1)OCO2 (stereo unspecified)	-18	9	.	.	.	.
O=[N+]([O-])c1cc(C(F)(F)F)ccc1NC1CCN(Cc2ccccc2)C1 (stereo unspecified)	.	.	i	i	.	.
Cc1cc(N2CCN(C(=O)c3ccco3)CC2)c2ccccc2n1	4	8	i	6.9*	39*	-53*
CN(C(=O)C12CC3CC(CC(C3)C1)C2)c1nnc(-c2ccc(Cl)cc2)s1	-1	7	.	.	.	.
COc1cc2c(cc1OC)C(C)=NC1(CCCCC1)C2	32	8	i	9.8*	30*	-44*
CC[n+]1c(/C=C/c2cc([N+](=O)[O-])ccc2O)ccc2ccccc21	.	.	i	i	17*	-52*
SMILES	EP2 mod	PGE2 EP2 inh	CHT inh	CHT PAM	CHT activ conf	HEK293 MP dye
O=[N+]([O-])c1cccnc1S(=O)(=O)c1ccccc1	.	.	i	i	.	.
Cc1cc(C)n2c(Nc3ccc4c(c3)OCCO4)c(-c3ccc(C)o3)nc2n1	0	14	i	9.7*	83*	-50*
COc1ccc(-n2c(-c3ccc(Cl)cc3)c[n+]3c2CCc2ccccc2-3)cc1	-58	1	i	8.2*	86*	-29*
CCn1cc(C(=O)NCCCN(C)C)c(=O)c2cc(F)c(N3CCN(C)CC3)cc21	33	7	i	i	30*	i
CCOC(=O)C(C)On1c(-c2ccccc2)nc2ccc([N+](=O)[O-])cc21 (stereo unspecified)	62*	14	i	i	16*	-20*
CN(C(=O)CCc1ccccc1)c1nnc(-c2ccncc2)s1	-25	3	i	7.4*	28*	-30*
Cc1ccccc1C(=O)NCC(c1ccco1)N1CCc2ccccc2C1 (stereo unspecified)	.	.	i	i	-1	i
CCn1cc(C(=O)OCC(=O)N(C)C2CCS(=O)(=O)C2)c(=O)c2ccc(C)nc21 (stereo unspecified)	20	9	i	8.6*	54*	-62*
CC(C)NC(=O)c1ccccc1NC(=O)C(C)Oc1ccccc1 (stereo unspecified)	-6	6	i	i	.	.
COc1ccc(N(C)C(=O)c2oc(=O)c3ccccc3c2-c2ccccc2)c(OC)c1	-9	10	i	6.3*	33*	i
COc1cc(/C=C2\SC(=S)N(NC(=O)c3cccnc3)C2=O)ccc1O	23	2	i	i	.	.
CCCCN(C)C(=O)Cc1c(OC)ccc2cc(Br)ccc12	-10	13	i	6.7*	9	i
Cc1ccn2c(NC3CCCC3)c(-c3ccncc3)nc2c1	-1	6	i	7.2*	47*	-63*
C#CCOCCOCCOCCNc1nc(N2CCOCC2)nc(N2CCN(C(=O)CCCCCCCCCCNC(=O)[C@@H]([C@H](C)CC)n3cc(CCCCCN)nn3)CC2)n1	.	.	i	8.4*	6	-32*
COc1ccc2c(c1)cc(C)c1nn(CC(=O)Nc3ccccn3)c(=O)n12	17	.	.	.	.	.
Cc1nc(N2CCN(Cc3ccccc3)CC2)c(C#N)c2c1COC(C)(C)C2	7	13	i	i	.	.
CN(C)c1cc(NC(=O)CNC(C)(C)C)c2ccccc2n1	24	11	i	i	26*	-55*
CN(C)C(=O)CN1N=C(C(C)(C)C)Cn2c(cc3ccccc32)C1=O	-48	.	.	.	.	.
CC1CC(C(F)F)n2nc(C(=O)Nc3cc(Cl)ccc3C#N)nc2N1 (stereo unspecified)	-26	4	.	.	.	.
CC1CCCCN1C(=O)c1cc(-c2ccccc2)on1 (stereo unspecified)	-109	11	.	.	.	.
COc1ccccc1N1CCN(c2cc(N3CCCC3)nc(C)n2)CC1	-1	10	i	7.5*	54*	-48*
Cn1ccnc1C1(O)CCN(CC(=O)Nc2ccccc2N2CCCCC2)CC1	-22	.	.	.	.	.
O=C(c1ccc(Cl)cc1)c1cc([N+](=O)[O-])ccc1N1CCOCC1	21	3	i	i	50*	i
COc1ccc(COC(=O)c2cc([N+](=O)[O-])ccc2N2CCOCC2)cc1F	.	.	i	9.4*	67*	i
Cc1ccc(-c2cc(-c3ccc4c(c3)OCO4)c(C#N)c(N)n2)o1	11	10	i	i	.	.
O=[N+]([O-])c1cc(F)c(N2CCCCC2)cc1N1CCOCC1	12	2	i	i	.	.
